From PubChem BioAssay (NCATS)
Several values for one entry are separate records, joined by “and”; a condition that tells them apart may be missing. Equal entries are not always repeated. Inconclusive results are not listed. Activity calls are given as the source filed them. Calls come from the whole dose curve; as a rule, active = well fitted inhibition curve with a large enough effect; inconclusive = small, poorly fitted or top-dose-only effect; inactive = flat fitted curve, though single readings scatter.

Key:
[1] = qHTS profiling for inhibitors of Plasmodium falciparum proliferation (AID 504749); note: nearly all actives have a fitted effect of over 60% in size;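 for activity, negative = inhibition: 0% = DMSO vehicle and full inhibition = artemisinin control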; details: P. falciparum in erythrocytes, SYBR Green DNA, 72 h
Procedure, shortened: (§1)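 SYBR Green fluorescence of parasite DNA, read after lysis and overnight dark incubation, measured growth over 72 h in erythrocyte culture at 0.3% parasitemia and 2.5% hematocrit. Data normalised to DMSO and 0.29 uM artemisinin, with plate-drift correction.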

3D7 = assay: as above; details: P. falciparum in erythrocytes, SYBR Green DNA, 72 h; series mostly up to 28.7 µM
Procedure, shortened: as §1

7G8 = assay: as above; details: P. falciparum in erythrocytes, SYBR Green DNA, 72 h; series mostly up to 28.7 µM
Procedure, shortened: as §1

AA1029 = assay: as above; details: P. falciparum in erythrocytes, SYBR Green DNA, 72 h; series mostly up to 28.7 µM
Procedure, shortened: as §1

AS120 = assay: as above; details: P. falciparum in erythrocytes, SYBR Green DNA, 72 h; series mostly up to 28.7 µM
Procedure, shortened: as §1

ATS189 = assay: as above; details: P. falciparum in erythrocytes, SYBR Green DNA, 72 h; series mostly up to 28.7 µM
Procedure, shortened: as §1

ATS95 = assay: as above; details: P. falciparum in erythrocytes, SYBR Green DNA, 72 h; series mostly up to 28.7 µM
Procedure, shortened: as §1

C2A = assay: as above; details: P. falciparum in erythrocytes, SYBR Green DNA, 72 h; series mostly up to 28.7 µM
Procedure, shortened: as §1

CP185 = assay: as above; details: P. falciparum in erythrocytes, SYBR Green DNA, 72 h; series mostly up to 28.7 µM
Procedure, shortened: as §1

CP191 = assay: as above; details: P. falciparum in erythrocytes, SYBR Green DNA, 72 h; series mostly up to 28.7 µM
Procedure, shortened: as §1

[2] = at 12.8 µM (top of the series), parasite line A
[3] = at 12.8 µM (top of the series), parasite line B
[4] = at 28.7 µM (top of the series), parasite line A
[5] = at 28.7 µM (top of the series), parasite line B
Potency is the fitted concentration of half-maximal effect.

CC(=O)CCCCn1c(=O)c2c(ncn2C)n(C)c1=O
inactive: activity, negative = inhibition [1, 2] -2.51% | activity, negative = inhibition [1, 3] 2.9% | outcome (3D7) | Potency (7G8) | outcome (AA1029) | Potency (AS120) | Potency (ATS189) | outcome (ATS95) | outcome (C2A) | outcome (CP185) | Potency (CP191)

CC(=O)O[C@]1(C(C)=O)CC[C@H]2[C@@H]3C=C(Cl)C4=CC(=O)[C@@H]5C[C@@H]5[C@]4(C)[C@H]3CC[C@@]21C
active: Potency (7G8) 11.2 µM
inactive: Potency (ATS189) | outcome (CP185)

CCOC(=O)O[C@]1(C(=O)OCCl)CC[C@@H]2[C@H]3CCC4=CC(=O)C=C[C@]4(C)[C@@H]3[C@@H](O)C[C@@]21C
inactive: activity, negative = inhibition [1, 4] -7.57% | activity, negative = inhibition [1, 5] 4.48% | outcome (3D7) | outcome (AA1029) | Potency (AS120) | Potency (ATS189) | outcome (ATS95) | outcome (C2A) | outcome (CP185) | Potency (CP191)

O=C1NCC2(CCN(CCc3ccccc3)CC2)O1
inactive: activity, negative = inhibition [1, 4] 12% | activity, negative = inhibition [1, 5] 1.55% | outcome (3D7) | Potency (7G8) | outcome (AA1029) | Potency (AS120) | Potency (ATS189) | outcome (ATS95) | outcome (C2A) | outcome (CP185) | Potency (CP191)

CCN(CC)CCOC(=O)c1ccc(N)cc1
inactive: activity, negative = inhibition [1, 2] -0.702% | outcome (3D7) | Potency (7G8) | outcome (AA1029) | Potency (AS120) | Potency (ATS189) | outcome (ATS95) | outcome (C2A) | outcome (CP185) | Potency (CP191)

CC(=O)c1ccc(S(=O)(=O)NC(=O)NC2CCCCC2)cc1
inactive: activity, negative = inhibition [1, 4] 3.57% | activity, negative = inhibition [1, 5] 7.49% | outcome (3D7) | Potency (7G8) | outcome (AA1029) | Potency (AS120) | Potency (ATS189) | outcome (ATS95) | outcome (C2A) | outcome (CP185) | Potency (CP191)

COc1ccccc1N1CCN(CCCNc2cc(=O)n(C)c(=O)n2C)CC1
inactive: activity, negative = inhibition [1, 4] -3.41% and -6.84% | activity, negative = inhibition [1, 5] -11.7% and -0.932% | outcome (3D7) | Potency (7G8) | outcome (AA1029) | Potency (AS120) | Potency (ATS189) | outcome (ATS95) | outcome (C2A) | outcome (CP185) | Potency (CP191)

CCCCCN(C)CCC(O)(P(=O)(O)O)P(=O)(O)O
inactive: activity, negative = inhibition [1, 4] 13.8% | activity, negative = inhibition [1, 5] 15.2% | outcome (3D7) | Potency (7G8) | outcome (AA1029) | Potency (AS120) | Potency (ATS189) | outcome (ATS95) | outcome (C2A) | outcome (CP185) | Potency (CP191)

CC1=C(/C=C/C(C)=C/C=C/C(C)=C/C(=O)Nc2ccc(O)cc2)C(C)(C)CCC1
active: Potency ([1]; parasite line A) 11.2 µM | Potency ([1]; parasite line B) 10 µM | Potency (7G8) 8.91 µM | Potency (AS120) 10 µM | Potency (ATS189) 7.94 µM | Potency (CP191) 7.94 µM

O=C(O)c1c(Cl)c(Cl)c(Cl)c(Cl)c1-c1c2cc(I)c(=O)c(I)c-2oc2c(I)c(O)c(I)cc12
inactive: activity, negative = inhibition [1, 4] 1.68% | activity, negative = inhibition [1, 5] 2.35% | outcome (3D7) | Potency (7G8) | outcome (AA1029) | Potency (AS120) | Potency (ATS189) | outcome (ATS95) | outcome (C2A) | outcome (CP185) | Potency (CP191)

NC(N)=Nc1nc(CSCC/C(N)=N/S(N)(=O)=O)cs1
inactive: activity, negative = inhibition [1, 4] -15% | activity, negative = inhibition [1, 5] 4.88% | outcome (3D7) | Potency (7G8) | outcome (AA1029) | Potency (AS120) | Potency (ATS189) | outcome (ATS95) | outcome (C2A) | outcome (CP185) | Potency (CP191)

Cc1cnc(C(=O)O)c[n+]1[O-]
inactive: activity, negative = inhibition [1, 4] -1.49% | activity, negative = inhibition [1, 5] -8.14% | outcome (3D7) | Potency (7G8) | outcome (AA1029) | Potency (AS120) | Potency (ATS189) | outcome (ATS95) | outcome (C2A) | outcome (CP185) | Potency (CP191)

O=C(O)c1cc(-c2ccccc2)nc2ccccc12
inactive: activity, negative = inhibition [1, 4] -2.25% | activity, negative = inhibition [1, 5] 7.48% | outcome (3D7) | Potency (7G8) | outcome (AA1029) | Potency (AS120) | Potency (ATS189) | outcome (ATS95) | outcome (C2A) | outcome (CP185) | Potency (CP191)

CC/C(=C(\c1ccccc1)c1ccc(OCCN(C)C)cc1)c1ccccc1
active: Potency (7G8) 12.6 µM

COc1ccc(Cc2nccc3cc(OC)c(OC)cc23)cc1OC
inactive: activity, negative = inhibition [1, 2] 0.631% | activity, negative = inhibition [1, 3] 6.88% | Potency (7G8) | outcome (AA1029) | Potency (AS120) | Potency (ATS189) | outcome (ATS95) | outcome (C2A) | outcome (CP185) | Potency (CP191)

O=c1[nH]cnc2c1ncn2[C@H]1CC[C@@H](CO)O1
active: Potency (7G8) 10 µM
inactive: activity, negative = inhibition [1, 4] -0.993% | activity, negative = inhibition [1, 5] 7.28% | outcome (3D7) | outcome (AA1029) | Potency (AS120) | Potency (ATS189) | outcome (ATS95) | outcome (C2A) | outcome (CP185)

O=C1NC(=O)C(c2ccccc2)(c2ccccc2)N1
inactive: activity, negative = inhibition [1, 4] 3.02% | activity, negative = inhibition [1, 5] -26.3% | outcome (3D7) | Potency (7G8) | outcome (AA1029) | Potency (AS120) | Potency (ATS189) | outcome (ATS95) | outcome (C2A) | outcome (CP185) | Potency (CP191)
